High-throughput results (PubChem BioAssay)
Rows were chosen to be rich in hits. Some 4% of all compounds tested hit in one or more screens of this group.
AF4-AF9 inh: inhibitors of human MLL-AF4/AF9 interaction; P42568; inhibition, % at 10 µM; 350,000 compounds, 0.47% hits; AlphaScreen, biotin-AF4 peptide binding to FLAG-AF9; AID 651704;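 active means every replicate reaching a set inhibition limit, whatever the replicate mean, cut at about 25% in these data; inconclusive means mean inhibition reaches that limit but some replicates miss it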;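 further: 0% = plate neutral control median and 100% = total signal loss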
FGF22 binding: FGF22 (human) thermal shift binding; Q9HCT0; recombinant FGF22 thermal shift, SYPRO orange fluorescence; percent of sucrose octasulfate shift, DMSO zero; activity (Tm shift, normalised), % at 9.99 µM; 340,000 compounds, 1.5% hits; AID 651658;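 active means mean Tm shift, scaled 0 neutral to 100 positive control, at about 1.3% or above, every replicate too, limit read from the data; inconclusive means no clear call, values can overlap the other calls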
Target sequence (Q9HCT0 whole entry, looked up): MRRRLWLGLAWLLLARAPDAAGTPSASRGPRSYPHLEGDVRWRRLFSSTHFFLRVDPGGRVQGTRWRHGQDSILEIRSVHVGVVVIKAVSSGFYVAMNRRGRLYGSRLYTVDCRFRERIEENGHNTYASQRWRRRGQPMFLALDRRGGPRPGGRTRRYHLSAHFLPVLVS
DENV2 CPE rescue: protects cells from dengue virus 2 cytopathic effect. DENV2-infected cells, cytopathic effect rescue, plate reader. CPE inhibition, % at 9.99 µM. 350,000 compounds, 1.7% hits. AID 651640; in the data active means CPE inhibition above about 20%, passing the limit was not always enough; inconclusive means no clear call, values can overlap the other calls; tested in BHK-21 cells;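 further: 0% = median of neutral control wells and 100% = median of positive control wells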
RAD52 anneal inh: blocks human RAD52 DNA annealing | P43351 | recombinant RAD52 DNA annealing, FRET fluorescence | inhibition, % at 18.7 µM | 360,000 compounds, 0.46% hits | AID 651710;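 active means every replicate showing at least 50% inhibition; inconclusive means mean inhibition at least 50% but not in every replicate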
Target sequence (P43351 whole entry, looked up): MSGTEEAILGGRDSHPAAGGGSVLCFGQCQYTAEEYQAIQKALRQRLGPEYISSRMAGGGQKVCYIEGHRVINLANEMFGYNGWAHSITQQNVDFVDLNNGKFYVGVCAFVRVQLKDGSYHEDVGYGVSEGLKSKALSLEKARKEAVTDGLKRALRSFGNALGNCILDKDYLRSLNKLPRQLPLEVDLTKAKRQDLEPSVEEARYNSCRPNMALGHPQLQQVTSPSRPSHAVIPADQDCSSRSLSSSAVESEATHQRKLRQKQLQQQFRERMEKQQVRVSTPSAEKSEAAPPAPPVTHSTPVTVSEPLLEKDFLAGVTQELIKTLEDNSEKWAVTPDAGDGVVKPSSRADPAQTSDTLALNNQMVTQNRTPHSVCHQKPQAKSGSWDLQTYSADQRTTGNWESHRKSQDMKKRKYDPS
ERAP1 HTS inh: blocks human ERAP1 aminopeptidase activity. Q9NZ08. recombinant ERAP1, Leu-AMC fluorescence, 60 min. inhibition, % at 10.7 µM. 340,000 compounds, 0.15% hits;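 active means mean replicate inhibition of at least 30%, or all replicates individually reaching that 30% level; inactive means mean below 30% and not every replicate reaching it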;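 further: 0% = neutral control wells and 100% = L-leucinethiol positive control wells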
Starred values were filed as active, the others as inactive; ? = inconclusive; . = not tested or not shown.

SMILES	AF4-AF9 inh	FGF22 binding	DENV2 CPE rescue	RAD52 anneal inh	ERAP1 HTS inh
CCCC(=O)Nc1ccc2c(c1)OC[C@H](C)N(C(=O)c1ccccn1)C[C@@H](C)[C@H](OC)CN(C)C2=O	-36	0	22*	-9	-3
CCCNC(=O)N1CC2(CN(CC3CCCCC3)C2)c2c(n(C)c3cc(OC)ccc23)[C@@H]1CO	33*	0	-3	22	-1
CCCN(C)C[C@@H]1OCCCC[C@@H](C)Oc2ccc(NS(=O)(=O)c3cn(C)cn3)cc2C(=O)N([C@@H](C)CO)C[C@@H]1C	-4	0	3	-36	1
CCN(C[C@H]1N[C@@](C)(C(=O)OC)[C@H]2C(=O)N(C)C(=O)[C@@H]12)S(=O)(=O)c1ccc(-c2ccccc2)cc1	-1	0	20*	-8	-1
C=CCn1c(SCC(=O)NC(N)=O)nnc1-c1cc2c(s1)CCC(CC)C2 (centres undefined)	1	0	21*	0	-2
COc1ccc(-c2ccc([C@H]3[C@H](CO)N4C(=O)CN(C(=O)NC(C)C)C[C@@H]34)cc2)cc1	-11	.	-2	5	-3
CCCNC(=O)N1CC2(CN(Cc3ccccn3)C2)c2c(n(C)c3cc(OC)ccc23)[C@@H]1CO	16	.	?	.	.
C[C@@H]1CN([C@@H](C)CO)C(=O)c2cc(NS(=O)(=O)c3ccc(F)cc3)ccc2O[C@@H]1CN(C)S(=O)(=O)c1cccs1	2	-1	28*	-9	-4
C[C@@H]1CN([C@@H](C)CO)C(=O)CCCn2cc(nn2)CO[C@@H]1CN(C)Cc1cccc(C(=O)O)c1	-17	1	30*	18	-3
COc1ccc2c3c([nH]c2c1)[C@H](CO)N(C(=O)c1ccccn1)CC31CCN(C(=O)C2CCC2)CC1	-2	0	-6	-14	4
CCOc1ccc(CCNC(=O)COC(=O)Cn2cnc3c2c(=O)n(C)c(=O)n3C)cc1OCC	2	0	4	-7	48*
C[C@H]1CN([C@@H](C)CO)C(=O)c2cc(/C=C/c3ccccc3)cnc2O[C@H]1CN(C)Cc1cncnc1	-1	0	1	-5	1
CCC(=O)N1CC2(C1)[C@H](c1ccc(-c3cccc(F)c3)cc1)[C@H](CO)N2CC1CC1	2	0	-2	4	1
COC(=O)c1cn(NC(=O)Cn2nc([N+](=O)[O-])c(Br)c2C)c(=O)c2ccccc12	-1	43*	7	-9	7
CNC(=O)C[C@H]1CC[C@H]2[C@@H](COc3ccc(NC(=O)Nc4ccccc4F)cc3C(=O)N2C)O1	-2	0	14	15	4
O=C(CSc1ncn[nH]1)NN(c1ccccc1)c1ccccc1	-1	44*	12	-25	-2
C[C@@H]1CN([C@@H](C)CO)S(=O)(=O)c2ccc(C3=CCCC3)cc2O[C@@H]1CN(C)C(=O)c1ccccc1	0	0	10	8	-1
CS(=O)(=O)N1CCN=C1SCc1ccc([N+](=O)[O-])cc1	-1	43*	-8	-3	-2
CCN(CC)c1ccc(CNc2nc3ccccc3n2C)cc1	6	43*	-2	-24	-2
COc1ccccc1-c1ccc([C@@H]2[C@@H](CO)N3CCCCN(S(=O)(=O)c4cn(C)cn4)C[C@@H]23)cc1	-1	0	?	-6	-1
CO[C@H]1CN(C)C(=O)c2cc(NS(=O)(=O)c3cccc(F)c3)ccc2OC[C@@H](C)N(C(=O)Cc2cccnc2)C[C@H]1C	1	0	-1	-1	-2
COC(=O)C1C(c2ccc(N(C)C)cc2)C(C(=O)OC)S(=O)(=O)CS1(=O)=O (centres undefined)	-1	43*	.	-6	-5
O=C(c1cccc(F)c1)N1CC[C@@H]2[C@@H](CO)Nc3ccc(-c4ccccc4)cc3[C@@H]21	31*	.	-14	-15	0
C[C@H]1CN([C@@H](C)CO)C(=O)c2c(c3ccccc3n2C)-c2ccccc2CO[C@H]1CN(C)Cc1ccc(Cl)c(Cl)c1	1	-1	19	1	4
Cc1ccc(S(=O)(=O)N(C)C[C@@H]2Oc3ccc(NS(=O)(=O)c4ccc(Cl)cc4)cc3C(=O)N([C@@H](C)CO)C[C@H]2C)cc1	2	0	-4	-7	-1
SMILES	AF4-AF9 inh	FGF22 binding	DENV2 CPE rescue	RAD52 anneal inh	ERAP1 HTS inh
CCC(=O)Nc1ccc2c(c1)OC[C@H](C)N(CCC(F)(F)F)C[C@@H](C)[C@H](OC)CN(C)C2=O	0	0	24*	-6	0
O=C(CNC(=O)c1ccccc1Br)N/N=C/c1ccccc1O	-2	43*	6	-21	1
CCOC(=O)c1c(C)[nH]c(C(=O)CN2C(=O)NC(C)(CC(C)C)C2=O)c1C (centres undefined)	1	44*	.	-16	0
N#Cc1cccc(OCCCN2CCC(C(O)(c3ccccc3)c3ccccc3)CC2)c1	5	0	-1	-8	-4
Cc1ccc(S(=O)(=O)Nc2ccc3c(c2)C(=O)N([C@H](C)CO)C[C@H](C)[C@H](CN(C)CC2CC2)OCCCC[C@H](C)O3)cc1	4	0	?	5	-5
CO[C@H]1CN(C)C(=O)c2cc(NS(C)(=O)=O)ccc2OC[C@H](C)N(CC2CCCCC2)C[C@@H]1C	1	0	2	19	1
C/C=C/c1ccc2c(c1)O[C@H](CN(C)C(=O)NCCC)[C@H](C)CN([C@@H](C)CO)S2(=O)=O	-1	0	-4	19	2
CCc1cccc(CC)c1NC(=S)NC(C)c1ccccc1 (centres undefined)	-8	44*	-2	3	0
COc1cc2c(cc1NC(=O)COC(=O)/C=C/c1ccc([N+](=O)[O-])cc1)oc1ccccc12	3	41	-2	-2	1
COc1ccc2c(c1)CCC/C2=N/OC(=O)c1ccccc1OC	2	44*	1	-4	-1
O=C1OC(N2C(=O)CC[C@H]2C(=O)NCC2CCCO2)c2ccccc21 (some centres undefined)	3	0	28*	3	-1
COc1ccc(-c2coc3cc(O)cc(O)c3c2=O)cc1	-3	2.2*	5	-9	1
Cc1noc(C)c1NC(=O)Nc1ccc2c(c1)C(=O)N([C@@H](C)CO)C[C@@H](C)[C@H](CN(C)C)OCCCC[C@@H](C)O2	-1	0	16	10	2
CSCCC(NC(=O)c1ccccc1)C(=O)O (centres undefined)	0	0	4	-32	-2
COc1cccc(-c2ccc([C@@H]3[C@@H](CO)N4CCCCN(C(=O)c5ccc(F)cc5)C[C@H]34)cc2)c1	1	0	43*	3	0
COCC(=O)Nc1ccc2c(c1)C(=O)N(C)C[C@H](OC)[C@@H](C)CN(C(C)=O)[C@H](C)CO2	0	0	4	2	-4
S=C(NC1CC1)N1CCCc2ccccc21	0	0	54*	-3	-6
C[C@@H]1OC(Nc2ccc(N=Nc3ccccc3)cc2)[C@H](O)[C@H](O)[C@H]1O (some centres undefined)	12	0	4	-1	17
CCC(=O)Nc1ccc2c(c1)C(=O)N(C)C[C@H](OC)[C@@H](C)CN(C(=O)c1ccccn1)[C@H](C)CO2	32*	0	.	-2	5
